# Among all 320,000 compounds or so, about 2,100 (0.66%) were called active. Not shown: some 53% with an inconclusive outcome. Calls come from the whole dose curve; as a rule, active = well fitted inhibition curve with a large enough effect in the signal ratio, with a control signal flat (not every such curve was filed as active); inconclusive = small, poorly fitted or top-dose-only effect, or effect the other way, or a change in a side signal; inactive = flat fitted curve, though single readings scatter; the % refers to the signal ratio. Shown is part of a subset that was picked to be rich in actives.
# Experiment: qHTS Assay for Lipid Storage Modulators in Drosophila S3 Cells;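 for cell number change: cells counted by Cell Tracker Red CMTPX staining in the red channel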
# Settings: BODIPY lipid droplet fluorescence, 18-24 h, cells fed with added oleic acid; cell number change: measured here: cell count max response; series mostly up to 46.1 µM
# In short: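 Drosophila S3 cells loaded with oleic acid (400 uM, as added) and compounds at several concentrations; lipid droplets imaged by 488-nm laser-scanning cytometry, 500–530 nm intensity and object ratio to cell channel. Percent activity normalized to 20 uM Triacsin C.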
# Potency is the fitted concentration of half-maximal effect.
Structure (SMILES),Potency,cell number change
COc1cc(NC(=O)COc2ccccc2Cl)ccc1NC(=O)c1cccs1,4.61 µM (active),–
COCC(C)NC(=O)CCc1nnc(C2(c3ccc(Cl)cc3)CCC2)o1 (stereo not drawn),inactive,7.22%
Cc1ccc(/C=C/S(=O)(=O)NCCC(=O)NCc2ccc(F)cc2)cc1,13 µM (active),-6.87%
CCOC(=O)CC1(c2ccccc2)CCOC(C)(C)C1 (stereo not drawn),inactive,5.31%
Cc1cc(C)cc(N(CC(=O)O)S(=O)(=O)c2c(C)noc2C)c1,23.1 µM (active),2.34%
Cc1cc(C)c(O)c(NC(=S)NC(=O)Cc2ccccc2)c1,inactive,-14.2%
COc1cc(NC(=O)CSc2nnnn2C2CCCC2)cc(OC)c1,inactive,5.13%
COCC(=O)Nc1cc(=O)n(C)c(=O)n1C,inactive,–
Cc1nc(C)c(C(=O)NCCC(c2ccccc2)c2ccccc2)o1,inactive,-16.5%
Cc1ccc(OCc2ccc(-c3ccccc3)cc2)c([N+](=O)[O-])n1,inactive,–
O=C(CCN1C(=O)/C(=C/c2ccccc2)SC1=S)Nc1ccccn1,inactive,-0.917%
COc1ccccc1NC(=O)c1c(Nc2ccccc2C)sc(C(=O)Nc2cccc(Cl)c2)c1N,1.64 µM (active),-26.6%
O=C(O)C(C(O)c1ccc([N+](=O)[O-])cc1)[n+]1ccccc1 (stereo not drawn),inactive,27.3%
O=C(NCCOc1ccccc1)c1cc([N+](=O)[O-])ccc1N1CCOCC1,inactive,-1.71%
COc1cc(NC(=O)C2CC(c3c(F)cccc3Cl)=NO2)cc(OC)c1OC (stereo not drawn),11.6 µM (active),-15.1%
Cn1c(=O)c(/C=C/c2ccc(F)cc2)nc2ccccc21,inactive,-1.08%
CC(=O)c1ccc([N+](=O)[O-])c(CS(=O)(=O)c2ccc(Cl)cc2)c1,inactive,12.3%
Cc1ccsc1/C=C/c1n[nH]c(=O)c(C#N)c1C,inactive,22.2%
Cc1ccc(S(=O)(=O)N2CCC(C(=O)OCC(=O)N3CC(=O)Nc4ccccc43)CC2)cc1,inactive,8.87%
O=C(Nc1cccc(O)c1)c1ccc(NC(=O)C2CCCO2)cc1 (stereo not drawn),inactive,-1.32%
Cc1nc(Cl)sc1C(=O)Nc1ccc(C(F)(F)F)cc1,1.64 µM (active),-0.73%
Cn1c(=O)c2sccc2n2c(CCCC(=O)N3CCCCC3)nnc12,10.3 µM (active),-19.4%
Cc1cc(C)c2[nH]c3nc(SCC(=O)O)nnc3c2c1,inactive,15.4%

Structure (SMILES),Potency,cell number change
Cc1cccc(NC(=O)c2sc(Cl)nc2C)c1C,inactive,27.7%
CCCS(=O)(=O)N1CCN(CCCc2ccccc2)CC1,inactive,6.21%
CC(=O)Nc1ccc(NC(=S)NC(=O)C2CCCC2)cc1,inactive,16.2%
O=C(/C=C/c1cccc([N+](=O)[O-])c1)N1CCN(C(=O)c2ccco2)CC1,inactive,23.6%
CC(C)(C)c1ccc(C(=O)NCC(=O)N2CCCCCC2)cc1,inactive,5.65%
O=C(Nc1nccs1)c1cccc(S(=O)(=O)N2CCOCC2)c1,inactive,0.981%
CCOC(=O)/C(=N/Nc1ccc(OC)cc1)N1CCCc2ccccc21,inactive,-4.8%
O=C1C(Cl)=C(Nc2ccccc2)C(=O)c2ccccc21,inactive,-30.2%
Cc1ccc(C(=O)NC(C(=O)OCc2cn3cc(Cl)ccc3n2)C(C)C)cc1 (stereo not drawn),5.17 µM (active),6.32%
CCC(C)c1ccc(S(=O)(=O)Nc2cccnc2)cc1 (stereo not drawn),inactive,-23.6%
CCOc1ccc(-c2cc(N3C(=O)Nc4ccccc4N3O)on2)cc1,23.1 µM (active),24.4%
Cc1ccc(CS(=O)(=O)c2ncc(Cl)c(C(=O)Nc3nnc(C(C)C)s3)n2)cc1,inactive,-27.5%
COc1ccccc1N1CCN(C(=O)c2c(C)cc(=O)oc2C)CC1,inactive,-3.57%
Cc1ccccc1C(=O)NC1CCN(CC(=O)Nc2ccccc2)CC1,inactive,-25.1%
COc1ccc(-c2cc(C(=O)N3CCCCCC3)c3ccccc3n2)c(OC)c1,inactive,–
CCOC(=O)c1c(-c2ccc(F)cc2)csc1NC(=O)C1CCCO1 (stereo not drawn),inactive,2.19%
CCOC(=O)c1c(-c2ccc(C)cc2)csc1NC(=O)/C(C#N)=C/c1ccc(O)c(OC)c1,23.1 µM (active),-27.7%
CCC(C)(C)n1nnnc1C(c1ccc(N(C)C)cc1)N1CCN(C2CCCCC2)CC1 (stereo not drawn),inactive,1.78%
O=Cc1c(Cl)nc2ccccn12,inactive,-2.46%
COc1ccc(-c2nnc3ccc(SCC(=O)Nc4cc(C)on4)nn23)cc1,inactive,8.27%
C=CCOc1ccc2ccccc2c1CNn1cn[nH]c1=S,inactive,10.6%
Cc1cccc(-n2c(C)cc(C(=O)NC3CCCCC3)c2C)c1,20.6 µM (active),-27.1%
COc1ccc(S(=O)(=O)Oc2ccc(C(=S)N3CCOCC3)cc2OC)cc1,inactive,-13.8%

Structure (SMILES),Potency,cell number change
OCCCNc1cc(-c2ccnc(Nc3cccc(Cl)c3)n2)ccn1,6.51 µM (active),-20.1%
COc1ccc(CNC(=O)CSc2n[nH]c(N)n2)cc1,inactive,2.63%
O=C1c2ccccc2C(=O)N1Cc1ccccn1,inactive,-28%
O=C(CSc1nccn1Cc1ccco1)Nc1ccccc1,inactive,2.09%
COc1ccc(NS(=O)(=O)c2ccc(N)c(C(=O)O)c2)cc1,20.6 µM (active),1.73%
CN1CCN(C(c2ccccc2)c2ccccc2)CC1,inactive,2.24%
Nc1nc(SCc2ccccc2Cl)nc2nc3c(cc12)CCCC3,inactive,-12.1%
CN1CCN(NC(=O)c2cc(S(=O)(=O)Nc3ccc(Cl)cc3)ccc2Cl)CC1,inactive,18.2%
COc1ccc2[nH]c(C(=O)O)c(CCN3C(=O)c4ccc(C(=O)O)cc4C3=O)c2c1,inactive,–
COc1cccc2c1OC1(C)CC2NC(=O)N1c1cccc(C(=O)N2CCN(c3ccccc3)CC2)c1 (stereo not drawn),inactive,3.44%
CC(C)c1ccc(NC(=O)C2C3C=CC4(O3)C2C(=O)N(CCCN2CCCCC2)C4C(=O)NC2CCCCC2)cc1 (stereo not drawn),inactive,2.7%
CC(=O)Nc1ccc(S(=O)(=O)n2cnc3ccccc32)cc1,inactive,13.3%
CCOC(=O)Nc1ccc(S(=O)(=O)N2CCC(C)CC2)cc1,inactive,5.9%
CCc1ccccc1NC(=O)COC(=O)c1cccs1,inactive,-3.91%
O=C(N1CCCC1)C12CC3CCC(CC(C3)C1)C2,inactive,3.73%
OCCN(CCO)c1nc(-c2ccccc2)nc2c1oc1ccccc12,inactive,-3.98%
O=C(NCC1CCCCC1)c1cccc(S(=O)(=O)N2CCCC2)c1,inactive,3.1%
O=C(NC1CCS(=O)(=O)C1)c1cccc(Br)c1 (stereo not drawn),inactive,-19.9%
COc1cc(C(=O)NCc2nnc(SCC(=O)N3CCCCC3)o2)cc(OC)c1OC,18.4 µM (active),4.42%
COc1cc(C2NC(=O)NC(C)=C2C(=O)OC(C)(C)C)ccc1OCC(N)=O (stereo not drawn),inactive,1.52%
COCCNC(=O)Cn1nc(-c2ccccc2C)ccc1=O,inactive,8.76%
COc1ccccc1N(CC(=O)NCC1CCCO1)C(=O)CNS(=O)(=O)c1ccccc1 (stereo not drawn),inactive,–
O=C(O)CSc1nc2sc3c(c2c(=O)n1-c1ccccc1)CCC3,inactive,10.3%

Structure (SMILES),Potency,cell number change
O=C(CC1Sc2ccccc2NC1=O)NCc1ccccc1 (stereo not drawn),inactive,0.893%
Cc1nn(C(C)CC(=O)O)c(C)c1C (stereo not drawn),23.1 µM (active),–
CC(NC(=O)c1ccco1)c1nc(-c2ccc(C(C)(C)C)cc2)no1 (stereo not drawn),inactive,-0.87%
C=C1CCC[C@]2(C)C[C@H]3OC(=O)C(CNC(C)CC)[C@H]3CC12 (stereo partly drawn),inactive,-16.4%
COCC(=O)Nc1cc(C(=O)NCC(C)C)ccc1Cl,inactive,4.26%
O=C(CSc1ncn[nH]1)Nc1cc(S(=O)(=O)N2CCCC2)ccc1Cl,inactive,–
COc1cccc(-c2csc3nc[nH]c(=O)c23)c1,20.6 µM (active),–
CCOC(=O)c1c(C)nc(-c2ccccc2)nc1N,inactive,1.72%
COc1cc2c(cc1OC)C(c1ccc(C)cc1)NC(=O)C2 (stereo not drawn),inactive,–
COc1ccc(/C=C2/Sc3ccc(C(=O)N4CCc5ccccc5C4)cc3NC2=O)cc1,inactive,0.0626%
O=C(O)c1c(-n2cccc2)sc2c1CCCC2,inactive,1.31%
CSc1cccc(NC(=O)N2CCc3ccc(NC(=O)c4ccccn4)cc3C2)c1,inactive,-11.2%
CCOC(=O)C1CCN(C(=O)Cn2cnc3sc(C)c(S(=O)(=O)N4CCC(C)CC4)c3c2=O)CC1,0.58 µM (active),14.4%
O=C(NCC1CC1)c1onc(CSc2ccc(F)cc2)c1C(=O)NCC1CC1,inactive,10.6%
CN(C)S(=O)(=O)c1ccc(NC(=O)c2ccc([N+](=O)[O-])cc2)cc1,inactive,-1.07%
O=C(O)c1cc(-c2cccnc2)nc2ccc(Br)cc12,inactive,9.56%
COc1cccc(CNC(=O)c2cc(C3CC3)nc3c2cnn3C(C)C)c1,inactive,5.87%
O=C(CN1C(=O)CCC1=O)Nc1cccc(NC(=O)CN2C(=O)CCC2=O)c1,inactive,-5.66%
O=S(=O)(c1ccc2ccccc2c1)N1CCCCCC1,inactive,0.283%
O=C(NCCCN1CCOCC1)c1ccc2c(c1)N(Cc1ccccc1)C(=O)c1ccccc1S2=O (stereo not drawn),inactive,-4.72%

# Reference: PubChem BioAssay AID2685 (National Center for Advancing Translational Sciences (NCATS), 2010)
